“And” between values parts separate entries of the source, which are not always exact repeats. Equal values may be shown once. Values without a mark were called inactive. Inconclusive results are not listed. A call without a number means that no potency is given here. The source made the active and inactive calls. Unless noted, calls follow the shape of the dose curve; as a rule, active = well fitted curve in the direction sought with a large enough effect; inconclusive = small, poorly fitted or top-dose-only effect, or another doubt; inactive = no such curve, though single readings can be large; an effect the other way counts as inactive or inconclusive.
Experiments:
[1] = qHTS for Activators of Parkin Expression: LOPAC Validation Assay (FLuc Reporter) (AID 720573)
Method in brief: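 FLuc signal from Parkin-promoter coincidence reporter neuronal cells, normalized to DMSO and positive control (100%). Cells (1,500/well) pre-incubated 24 h, then exposed to LOPAC compounds in 7-point dose response for 24 h at 37 C, 5% CO2.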

[2] = biological target: T1, Hexokinase-4 (Homo sapiens) + Glucokinase regulatory protein (Homo sapiens) (UniProt P35557+Q14397); test: qHTS assay for inhibitors of recombinant human GCK-GKRP interaction: Diaphorase-coupled assay (AID 743205)
Method in brief: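 A kinetic fluorescence read (Ex 525/Em 590 nm, every minute for 30 minutes) tracked resorufin from a G6PDH-diaphorase coupled GCK reaction. It contained 10 nM GST-GCK, 10 nM FLAG-GKRP, 5 mM glucose, 0.4 mM ATP in Hepes pH 7.6. Normalized to with/without-enzyme DMSO controls.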

[3] = biological target: T1, Hexokinase-4 (Homo sapiens) + Glucokinase regulatory protein (Homo sapiens); test: qHTS assay for inhibitors of recombinant human GCK-GKRP interaction: ADP-Glo assay (AID 743206)
Method in brief: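 GST-GCK and FLAG-GKRP (15 nM each in the dispensed mix, with 2 uM S6P) react with 0.4 mM ATP and 5 mM glucose (final) in Hepes pH 7.6 for 60 min at room temperature. ADP is measured by ADP-Glo luminescence.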

[4] = qHTS Assay for Identifying Gametocytocidal Compounds (AID 743244); also: potency is read from the fitted curve at half-maximal effect;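 as to max response: actives lower the fluorescent signal which means gametocytes are killed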; details: P. falciparum 3D7 stage III-V gametocytes, alamarBlue, 72 h; max response: hits give low values
Method in brief: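 A resazurin-based viability read-out was applied to mature P. falciparum gametocytes: 72 h compound treatment, then 24 h dye incubation, with falling fluorescence signalling gametocytocidal effect.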

[5] = qHTS assay for measurement of the activity of small molecule inhibitors on Zika virus induced Caspase-3 activity in human iPSC derived neural progenitor cells (hNPCs) (AID 1224857); also: nearly all actives have a fitted effect of over 65% in size; also: potency is read from the fitted curve at half-maximal effect
Method in brief: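 Quantitative HTS format: human iPSC neural progenitors, 1 h compound pretreatment, ZIKV 2 FFU/cell for 6 h at 37 C. Percent inhibition derived from luminescent caspase-3/7 signal between uninfected and infected controls.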

[6] = qHTS assay for measurement of the activity of small molecule inhibitors on Zika virus induced Caspase-3 activity in human astrocytoma cells (AID 1224859); also: potency is read from the fitted curve at half-maximal effect
Method in brief: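 Readout is luminescence from Caspase-Glo 3/7 added after a 6 h ZIKV infection (2 FFU/cell) of compound-pretreated (1 h) SNB-19 cells; data expressed as % inhibition versus uninfected and infected wells.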

[7] = qHTS assay to identify small molecule inhibitors of chordoma cells - UCH-2 (AID 1259356); also: series mostly up to about 46 µM
[8] = biological target: T1, Hexokinase-4 (Homo sapiens) + Glucokinase regulatory protein (Homo sapiens); test: qHTS assay for inhibitors of recombinant human GCK-GKRP interaction: HTRF assay (AID 743207)
Method in brief: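 After 60 min equilibration at room temperature with anti-FLAG XL665 and anti-GST antibodies, FRET ratio (665/615 nm, excitation 320 nm) was read. Proteins: GST-GCK and FLAG-GKRP, each 5 nM, plus 2 uM S6P, pH 7.1 buffer; GCK-free wells define minimum signal.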

[9] = qHTS assay to identify small molecule inhibitors of chordoma cells - UCH-1 (AID 1259355); also: nearly all actives have a fitted effect of over 55% in size
Method in brief: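 Luminescent ATP read-out (CellTiter-Glo, 30min at room temperature) measured viability of UCH-1 cells exposed for 48hr to test drugs at 15 concentrations, co-dosed with a five-agent combination of auranofin, camptothecin, doxorubicin, rubitecan and topotecan.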

[10] = qHTS assay for small molecule agonists of the antioxidant response element (ARE) signaling pathway measured by Nrf2-dependant transcriptional activity (AID 720636; active = well fitted curve in the direction sought with a large enough effect in the repeat runs; an effect the other way counts as inactive or inconclusive)
Method in brief: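 ARE-luc HepG2 cells carrying an Nrf2-responsive luciferase reporter, in medium with 1% dialyzed FBS, exposed to compound for 16 hr at 37 C, 5% CO2. Luminescence read 30 min after ONE-Glo addition.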

[11] = qHTS assay for small molecule agonists of the antioxidant response element (ARE) signaling pathway measured by Nrf2-dependant transcriptional activity - cell viability counter screen (AID 720653; active = well fitted curve in the direction sought with a large enough effect in the repeat runs; an effect the other way counts as inactive or inconclusive); details: ARE-bla HepG2 viability, CellTiter-Glo ATP luminescence, 16 h; max response: hits give low values
Method in brief: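 ARE-bla HepG2 cells (2,000/well) rested 5 hrs at 37C/5% CO2, then exposed to compounds in DMSO for 16 hrs. Viability was read in the same wells as intracellular ATP by luminescence, 30 min at room temperature after reagent addition.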

[12] = qHTS assay for cell viability of HEK293 cells (AID 743288); details: ATP luminescence (CellTiter-Glo), 18 h; max response: hits give low values; also: nearly all actives have a fitted effect of over 50% in size
Method in brief: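 Total intracellular ATP, measured with a luciferase-coupled reagent, indicates the number of viable HEK293 cells. Exposure to test chemicals lasts 18 h at 37 C in 1,536-well format at 2,000 cells/well.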

[13] = qHTS assay for cell viability of the p53RE-bla HCT-116 cell line (AID 743292); also: nearly all actives have a fitted effect of over 55% in size
Method in brief: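 CellSensor p53RE-bla HCT-116 cells (4,000/well) pre-incubated 5 h at 37 C, then exposed to compounds in DMSO for 16 h at 37 C. Viability read as ATP content by CellTiter-Glo luminescence after 30 min at room temperature.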

T1 sequence (P35557 whole entry, looked up): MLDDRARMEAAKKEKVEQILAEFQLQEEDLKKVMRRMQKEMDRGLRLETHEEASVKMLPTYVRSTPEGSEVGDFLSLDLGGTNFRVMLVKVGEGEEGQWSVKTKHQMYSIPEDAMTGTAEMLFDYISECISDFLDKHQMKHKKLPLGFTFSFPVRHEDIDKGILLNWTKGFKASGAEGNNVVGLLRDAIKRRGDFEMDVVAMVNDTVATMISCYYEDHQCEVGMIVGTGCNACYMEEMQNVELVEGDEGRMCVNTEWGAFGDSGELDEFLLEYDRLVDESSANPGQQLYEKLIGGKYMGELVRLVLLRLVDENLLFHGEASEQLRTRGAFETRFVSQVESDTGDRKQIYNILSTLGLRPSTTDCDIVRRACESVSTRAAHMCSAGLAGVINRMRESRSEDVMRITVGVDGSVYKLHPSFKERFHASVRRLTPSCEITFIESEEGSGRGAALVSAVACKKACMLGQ
T1 sequence (Q14397 whole entry, looked up): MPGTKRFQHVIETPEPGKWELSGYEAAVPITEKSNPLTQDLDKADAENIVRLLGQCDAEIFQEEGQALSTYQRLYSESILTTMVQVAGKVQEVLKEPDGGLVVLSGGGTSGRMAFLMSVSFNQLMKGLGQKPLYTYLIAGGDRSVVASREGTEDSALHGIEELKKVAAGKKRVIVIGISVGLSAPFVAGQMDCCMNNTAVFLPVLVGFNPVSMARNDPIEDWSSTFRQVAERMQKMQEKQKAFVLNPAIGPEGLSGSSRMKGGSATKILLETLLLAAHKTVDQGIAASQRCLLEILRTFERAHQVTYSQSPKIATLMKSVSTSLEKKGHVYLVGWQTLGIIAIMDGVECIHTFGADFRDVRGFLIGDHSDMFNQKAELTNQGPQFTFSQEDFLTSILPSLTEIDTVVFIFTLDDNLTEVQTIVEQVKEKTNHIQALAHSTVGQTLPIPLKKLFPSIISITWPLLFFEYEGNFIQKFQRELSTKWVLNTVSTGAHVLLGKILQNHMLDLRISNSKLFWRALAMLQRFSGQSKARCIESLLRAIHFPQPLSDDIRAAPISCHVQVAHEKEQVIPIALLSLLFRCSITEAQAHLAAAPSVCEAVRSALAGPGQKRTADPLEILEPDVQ

In the case of `CCCCCCCC/C=C\CCCCCCCC(=O)NCCO`, the Potency [1] is reported as “inactive”, the outcome [2] is reported as “inactive” and the Potency [3] is reported as “inactive”. For the same compound, the max response [4] was 8.34%, the Potency [5] was “inactive” and the Potency [6] was “inactive”.

In the case of `O=c1[nH]c2ccccc2n1CCCN1CCN(C(c2ccccc2)c2ccccc2)CC1`, the max response [4] is reported as 14.5%, the Potency [5] is reported as “inactive” and the Potency [7] is reported as “inactive”.

For `OC[C@H]1O[C@@H](n2cnc3c(NC4CCCCC4)ncnc32)[C@H](O)[C@@H]1O`, the outcome [2] was “inactive”, the Potency [3] was “inactive” and the Potency [8] was “inactive”. The max response [4] was 8.7%, the Potency [5] was “inactive” and the Potency [6] was “inactive”.

With `Clc1ccc(N2CCN(Cc3c[nH]c4ncccc34)CC2)cc1` the outcome [2] was “inactive”, the Potency [3] was “inactive” and the Potency [8] was “inactive”. The Potency [5] was “inactive” and the Potency [6] was “inactive”.

With `CC(=O)N[C@H](C(=O)O)C(C)(C)SN=O` the Potency [1] was “inactive”, the outcome [2] was “inactive” and the Potency [3] was “inactive”. The max response [4] was 7.76% and the Potency [5] was “inactive”.

In the case of `COC(=O)Nc1nc2ccc(C(=O)C3CC3)cc2[nH]1`, the Potency [6] is reported as “inactive”.

For `COc1ccc(/C=C/C(=O)Nc2ccccc2C(=O)O)cc1OC`, the Potency [1] was “inactive”, the outcome [2] was “inactive” and the Potency [3] was “inactive”. The Potency [8] was “inactive”, the max response [4] was 46% and -4.4% and the Potency [6] was 7.08 µM (active). The Potency [9] was “inactive” and the Potency [7] was “inactive”.

For `CC(C)NC[C@@H](O)c1ccc(O)c(O)c1`, the Potency [1] was “inactive”, the outcome [2] was “inactive” and the Potency [3] was “inactive”. For the same compound, the max response [4] was 19.2% and the Potency [5] was “inactive”.

For `CC(N)C(=O)OC(C)(C)Cc1ccc(Cl)cc1` (stereo unspecified), the Potency [1] was “inactive”, the outcome [2] was “inactive” and the Potency [3] was “inactive”. The Potency [8] was “inactive”, the max response [4] was 11% and 11.7% and the Potency [6] was “inactive”. For the same compound, the Potency [9] was “inactive” and the Potency [7] was “inactive”.

For `Cc1ccc(O)c(N=Nc2ccccc2)n1`, the outcome [2] was “inactive”, the Potency [3] was “inactive” and the Potency [8] was “inactive”. For the same compound, the Potency [4] was 2.51 µM (active) and the Potency [5] was 0.891 µM (active).

For `Cn1c(=O)c2[nH]c(-c3ccccc3)nc2n(C)c1=O`, the outcome [2] was “inactive”, the Potency [3] was “inactive” and the max response [4] was 16.2%. The Potency [5] was “inactive”.

With `CC1(C)S[C@@H]2[C@H](NC(=O)[C@H](N)c3ccccc3)C(=O)N2[C@H]1C(=O)O` the Potency [10] was “inactive”, the max response [11] was -0.498% and the max response [4] was 0.735%. The max response [12] was 1.44%, the Potency [13] was “inactive” and the Potency [5] was “inactive”.

For `C/C(=N\O)c1ccc(OCC(=O)N2CCCCC2)cc1`, the max response [4] was 0.0539% and the Potency [5] was 15.8 µM (active).

With `Nc1nc2ccc([N+](=O)[O-])cc2s1` the Potency [10] was “inactive”, the max response [11] was -4.37% and the max response [4] was 8.79%. The max response [12] was 6.78%, the Potency [13] was “inactive” and the Potency [5] was 10 µM (active).

In the case of `CCCCCCCC/C=C/C(=O)O`, the Potency [6] is reported as “inactive”.

— PubChem BioAssay (NCATS)
